Source: publication PMC5540273 (PLoS ONE, 2017)

What was measured:
Conditions in all cases: concentration: 1 μM, replicates: in singlicate; n = 1
LOK = test system: T1, LOK
T1 construct: gene STK10

LRRK2 = test system: LRRK2
LTK = test system: LTK
LYN = test system: LYN
LZK = test system: T2, LZK
T2 construct: gene MAP3K13

MAK = test system: MAK
MAP3K15 = test system: MAP3K15
MAP3K1 = test system: MAP3K1
MAP3K2 = test system: MAP3K2
MAP3K3 = test system: MAP3K3
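Note: KINOMEscan kinase panel screen.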

| Structure (SMILES) | %Inh (LOK) [%] | %Inh (LRRK2) [%] | %Inh (LTK) [%] | %Inh (LYN) [%] | %Inh (LZK) [%] | %Inh (MAK) [%] | %Inh (MAP3K15) [%] | %Inh (MAP3K1) [%] | %Inh (MAP3K2) [%] | %Inh (MAP3K3) [%] |
| --- | --- | --- | --- | --- | --- | --- | --- | --- | --- | --- |
| CCS(=O)(=O)c1ccc(OC)c(Nc2ncc(-c3ccc(F)cc3)o2)c1.Cl [GW591947] | 0 | 0 | 0 | 0 | 0 | 80 | 0 | 0 | 0 | 0 |
| CC(C)(C)c1ccc(C(=O)Nc2cn3cc(-c4ccccc4)ccc3n2)cc1 | 0 | 0 | 0 | 0 | 0 | 11 | 22 | 0 | 0 | 2 |
| COc1cc(OC)cc(-c2cc3cnc(N)nc3nc2NC(=O)NC(C)(C)C)c1 | 13 | 0 | 0 | 0 | 0 | 0 | 0 | 0 | 0 | 13 |
| CCCNC(=O)Nc1ccc(Oc2ncnc3ccn(C)c23)cc1 | 47 | 0 | 4 | 30 | 22 | 0 | 0 | 31 | 15 | 0 |
